Assay results from PubChem BioAssay (Tox21).
“And” between values parts separate entries of the source, which are not always exact repeats. Identical values can stand only once. Inconclusive results are not listed. Where a structure was tested more than once in an assay, its records may differ in their call. The source made the active and inactive calls. Unless noted, the call rests on the fitted dose curve; in most records, active means well fitted curve in the direction sought with a large enough effect in the repeat runs; inconclusive means weak or mixed curves; inactive means no such curve, though single readings can be large; an effect the other way counts as inactive or inconclusive.

Columns and labels:
[1] = qHTS assay to identify small molecule antagonists of the estrogen related receptor (ERR) signaling pathway from Tox21 library - cell viability counter screen (AID 1224834); further: nearly all actives have a fitted effect of over 30% in size; further: potency means the concentration at half of the fitted maximal effect
Method in brief: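 In this quantitative HTS format, ERR cells receive compounds in DMSO and are incubated for 17.5 h at 37 C. Live-cell protease activity is then detected with CellTiter-Fluor.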

[2] = target: Luciferin 4-monooxygenase (Photinus pyralis) (UniProt P08659); experiment: qHTS assay to identify small molecule inhibitors of firefly luciferase (AID 1224835); further: nearly all actives have a fitted effect of over 25% in size
Method in brief: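 Quantitative HTS format; KM concentrations of both substrates. Purified P. pyralis FLuc activity quantified from luminescence images.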

[3] = qHTS assay to identify small molecule agonists of the constitutive androstane receptor (CAR) signaling pathway - cell viability counter screen (AID 1224836); further: nearly all actives have a fitted effect of over 45% in size; further: potency means the concentration at half of the fitted maximal effect
Method in brief: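 23 h treatment, 37 C, 5% CO2. Cell line: HepG2 stably expressing hCAR with a CYP2B6-2.2kb construct. Co-treatment: PK11195, 0.75 uM final. Read-out: CellTiter-Fluor fluorescence intensity.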

[4] = qHTS assay to identify small molecule antagonists of the constitutive androstane receptor (CAR) signaling pathway - cell viability counter screen (AID 1224837); further: nearly all actives have a fitted effect of over 45% in size; further: potency means the concentration at half of the fitted maximal effect
Method in brief: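 In quantitative HTS format, compounds at 15 concentrations were applied to HepG2 cells double-transfected with hCAR and CYP2B6-2.2kb under 50 nM CITCO stimulation; live-cell protease activity was read after 23 hr via CellTiter-Fluor.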

[5] = qHTS assay to identify small molecule antagonists of the estrogen related receptor signaling pathway with the pleiotropic PPARgamma coactivator (PGC) from Tox21 10K library - cell viability counter screen (AID 1224840; active means well fitted cell-killing curve with a large enough effect in the repeat runs, not every such curve was filed as active; further: nearly all actives have a fitted effect of over 40% in size; further: potency means the concentration at half of the fitted maximal effect)
Method in brief: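 Viability counter screen, PGC/ERR cells: 17.5 h compound exposure at 37 C, CellTiter-Fluor fluorescence endpoint.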

[6] = qHTS assay to identify small molecule agonists of the hypoxia (HIF-1) signaling pathway - cell viability counter screen (AID 1224844; calls by dose curve; further: nearly all actives have a fitted effect of over 50% in size; further: potency means the concentration at half of the fitted maximal effect)
Method in brief: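 Same wells as the HIF-1 reporter screen; ME-180 cells carrying HRE-bla, 17 hr treatment at 37C; CellTiter-Glo luminescence read after 30 min at room temperature.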

[7] = qHTS assay to identify small molecule agonists of H2AX (AID 1224845; active means well fitted activation curve with a large enough effect in the signal ratio in the repeat runs, not every such curve was filed as active; the % refers to the signal ratio)
Method in brief: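 Wild-type CHO-K1 cells plated overnight, then exposed 3 hr at 37C to compounds at 15 concentrations (0.76% DMSO). Lysed, then HTRF anti-pH2AX(S139)-cryptate/anti-H2AX-d2 detection after 24 hr at room temperature; emissions 665 and 620 nm.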

[8] = qHTS assay to identify small molecule agonists of the hypoxia (HIF-1) signaling pathway (AID 1224846; active means well fitted activation curve with a large enough effect in the signal ratio in the repeat runs, not every such curve was filed as active; the % refers to the signal ratio)
Method in brief: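 In ME-180 cells bearing an HRE-bla construct, 17 h treatment with DMSO-dissolved compounds at 37C was followed by CCF4-AM loading to quantify reporter induction.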

[9] = qHTS assay to identify small molecule agonists of H2AX - cell viability counter screen (AID 1224847; calls by dose curve; further: top concentration of the series differs between compounds; nearly all actives have a fitted effect of over 30% in size)
Method in brief: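 Compounds tested at 15 concentrations were incubated 3 hr at 37C with wild-type CHO-K1 cells; cellular ATP-based luminescence (CellTiter-Glo) indicated viability.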

[10] = qHTS RealTime-Glo MT Cell Viability Assay in HepG2 cells - 24 hour (AID 1224867); further: nearly all actives have a fitted effect of over 50% in size
Method in brief: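 HepG2 cells (600/well) were dispensed with RealTime-Glo reagents, incubated 5 h at 37 °C, then treated with compounds in DMSO for up to 40 h. Nonlytic NanoLuc luminescence reflecting viable cells was read at each stated time point.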

[11] = qHTS RealTime-Glo MT Cell Viability Assay in HEK293 cells - 32 hour (AID 1224868); further: nearly all actives have a fitted effect of over 50% in size; further: potency means the concentration at half of the fitted maximal effect
Method in brief: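 HEK293 cells seeded with NanoLuc/prosubstrate reagent, rested 5 h at 37 C, then dosed and kept at 37 C up to 40 h. Nonlytic real-time luminescence from viable cells read at 0, 8, 16, 24, 32 and 40 h.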

[12] = A CellTox Green Cytotoxicity Assay to monitor cytotoxicity in HEK293 cells - 0 hour (AID 1224869); further: nearly all actives have a fitted effect of over 50% in size
Method in brief: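 Homogeneous no-lysis format: HEK293 cell suspension mixed with CellTox Green reagent, seeded, incubated 5 h at 37 C/5% CO2, then dosed by pintool with compound in DMSO.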

[13] = qHTS RealTime-Glo MT Cell Viability Assay in HepG2 cells - 40 hour (AID 1224870); further: nearly all actives have a fitted effect of over 50% in size
Method in brief: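 HepG2 cells mixed with RealTime-Glo MT reagents (NanoLuc plus cell-permeant prosubstrate) were seeded at 600 cells/well, incubated 5 h at 37 C/5% CO2, then pinned with compounds in DMSO; nonlytic luminescence tracked viability during 40 h treatment.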

[14] = target: Nuclear receptor subfamily 1 group I member 3 (Homo sapiens) (UniProt Q14994); experiment: qHTS assay to identify small molecule antagonists of the constitutive androstane receptor (CAR) signaling pathway (AID 1224838); further: nearly all actives have a fitted effect of over 40% in size; further: potency means the concentration at half of the fitted maximal effect
Method in brief: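 CITCO-stimulated (50 nM final) HepG2 cells stably transfected with hCAR and CYP2B6-2.2kb luciferase were exposed to compounds at 15 concentrations for 24 h at 37 C/5% CO2. A luciferase reagent was added and luminescence recorded after 30 min.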

[15] = target: Nuclear receptor subfamily 1 group I member 3 (Homo sapiens) (UniProt Q14994); experiment: qHTS assay to identify small molecule agonists of the constitutive androstane receptor (CAR) signaling pathway (AID 1224839);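 further: HepG2 cells stably carrying human CAR and a CYP2B6 luciferase reporter; nearly all actives have a fitted effect of over 15% in size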
Method in brief: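 Compounds tested at 15 concentrations on HepG2 cells stably harbouring hCAR and CYP2B6-2.2kb reporter constructs, co-treated with PK11195 (0.75 uM final), 24 h at 37 C; luminescent reporter signal quantified.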

[16] = qHTS assay to identify small molecule antagonists of the estrogen related receptor signaling pathway with the pleiotropic PPARgamma coactivator (PGC) from Tox21 10K library (AID 1224841; call rule not given here; further: potency means the concentration at half of the fitted maximal effect)
Method in brief: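 In the PGC/ERR line, DMSO solutions of test chemicals are pin-delivered to 2,000 cells/well six hours after dispensing. Following eighteen hours' incubation, One-Glo reagent is added and luminescence recorded.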

[17] = qHTS assay to identify small molecule agonists of the estrogen related receptor signaling pathway with the pleiotropic PPARgamma coactivator (PGC) from Tox21 10K library (AID 1224842); further: nearly all actives have a fitted effect of over 15% in size
Method in brief: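 PGC/ERR reporter cells (NTP line) were seeded 2,000 per well, rested 6 h at 37 C/5% CO2, then pin-dosed with compounds in DMSO for 18 h at 37 C; luciferase read by One-Glo luminescence after 30 min at room temperature.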

[18] = qHTS assay to identify small molecule antagonists of the estrogen related receptor (ERR) signaling pathway from Tox21 library (AID 1224848); further: nearly all actives have a fitted effect of over 50% in size; further: potency means the concentration at half of the fitted maximal effect
Method in brief: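 First, 2,000 ERR cells per well were plated and held 6 h at 37 C/5% CO2. Next, compounds in DMSO were pinned in and left 18 h at 37 C. Finally, ONE-Glo was added and luminescence read after 30 min at room temperature.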

[19] = qHTS assay to identify small molecule agonists of the estrogen related receptor (ERR) signaling pathway from Tox21 library (AID 1224849; calls by dose curve; further: nearly all actives have a fitted effect of over 15% in size); conditions: ERR reporter cell line, ONE-Glo luciferase, 18 h
Method in brief: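 Reporter cells (ERR, NTP source) treated with Tox21 10K compounds 18 h, 37 C. Readout: ONE-Glo luminescence, 30 min RT.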

[20] = target: Thyrotropin receptor (Homo sapiens) (UniProt P16473); experiment: qHTS assay to identify small molecule agonists of the thyroid stimulating hormone receptor (TSHR) signaling pathway (AID 1224843; calls by dose curve; further: nearly all actives have a fitted effect of over 45% in size; further: potency means the concentration at half of the fitted maximal effect)
Method in brief: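 Compounds are titrated over 15 concentrations, in triplicate, onto TSHR-HEK293 cells seeded at 800/well. Plates sit 30 min at room temperature before cAMP-d2 and anti-cAMP cryptate are added; signal is read after a further hour.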
On the % scale 0 is the no-effect control and ±100 the full control effect.

Thyrotropin receptor (Homo sapiens), sequence (P16473 whole entry, looked up): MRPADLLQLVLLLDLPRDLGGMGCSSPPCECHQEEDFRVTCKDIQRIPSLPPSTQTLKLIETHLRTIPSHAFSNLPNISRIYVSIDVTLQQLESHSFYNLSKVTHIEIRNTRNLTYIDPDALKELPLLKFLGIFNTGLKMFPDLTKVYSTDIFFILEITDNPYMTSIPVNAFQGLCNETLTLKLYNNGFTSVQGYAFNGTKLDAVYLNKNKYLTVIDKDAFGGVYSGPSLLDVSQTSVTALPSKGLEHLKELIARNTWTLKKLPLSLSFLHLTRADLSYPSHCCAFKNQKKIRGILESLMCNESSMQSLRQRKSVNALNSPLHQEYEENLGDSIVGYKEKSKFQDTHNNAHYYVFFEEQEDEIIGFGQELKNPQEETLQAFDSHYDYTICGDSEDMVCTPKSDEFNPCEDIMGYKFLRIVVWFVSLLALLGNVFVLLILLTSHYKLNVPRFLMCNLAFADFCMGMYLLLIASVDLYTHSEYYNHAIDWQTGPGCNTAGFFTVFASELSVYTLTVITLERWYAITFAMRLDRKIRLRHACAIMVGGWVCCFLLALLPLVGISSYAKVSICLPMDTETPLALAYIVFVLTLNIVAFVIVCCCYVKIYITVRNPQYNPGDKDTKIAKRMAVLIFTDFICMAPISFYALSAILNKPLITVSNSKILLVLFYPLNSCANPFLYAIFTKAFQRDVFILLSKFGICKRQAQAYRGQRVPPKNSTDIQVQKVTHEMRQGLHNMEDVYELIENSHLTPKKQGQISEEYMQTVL
Nuclear receptor subfamily 1 group I member 3 (Homo sapiens), sequence (Q14994 whole entry, looked up): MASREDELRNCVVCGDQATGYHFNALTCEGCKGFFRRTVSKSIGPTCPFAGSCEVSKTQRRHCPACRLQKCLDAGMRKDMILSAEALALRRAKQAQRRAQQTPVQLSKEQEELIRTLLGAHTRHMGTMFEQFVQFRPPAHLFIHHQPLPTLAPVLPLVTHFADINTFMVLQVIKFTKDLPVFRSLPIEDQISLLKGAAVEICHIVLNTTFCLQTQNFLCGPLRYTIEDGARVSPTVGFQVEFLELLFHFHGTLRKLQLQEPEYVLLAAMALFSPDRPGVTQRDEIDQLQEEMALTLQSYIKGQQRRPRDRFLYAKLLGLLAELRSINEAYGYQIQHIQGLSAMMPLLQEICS
Luciferin 4-monooxygenase (Photinus pyralis), sequence (P08659 whole entry, looked up): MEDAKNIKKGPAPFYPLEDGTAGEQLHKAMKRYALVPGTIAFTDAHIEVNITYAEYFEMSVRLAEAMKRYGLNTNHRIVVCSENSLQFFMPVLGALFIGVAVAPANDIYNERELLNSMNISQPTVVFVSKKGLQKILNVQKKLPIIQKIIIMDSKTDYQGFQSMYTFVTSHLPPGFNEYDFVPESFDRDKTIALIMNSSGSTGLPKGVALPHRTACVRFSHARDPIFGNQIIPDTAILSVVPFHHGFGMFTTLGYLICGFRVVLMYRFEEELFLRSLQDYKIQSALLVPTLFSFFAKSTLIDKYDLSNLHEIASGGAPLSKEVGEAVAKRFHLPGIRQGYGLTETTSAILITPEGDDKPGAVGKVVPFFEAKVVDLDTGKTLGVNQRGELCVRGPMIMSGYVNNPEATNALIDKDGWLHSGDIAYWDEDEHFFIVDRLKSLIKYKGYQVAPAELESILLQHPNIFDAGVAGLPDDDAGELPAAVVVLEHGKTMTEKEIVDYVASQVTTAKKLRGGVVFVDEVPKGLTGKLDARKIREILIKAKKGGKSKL

NC(N)=NC(N)=NCCc1ccccc1
inactive: Potency [1] | Potency [2] | Potency [3] | Potency [4] | Potency [5] | Potency [6] | Potency [7] | outcome [8] | Potency [9] | outcome [10] | Potency [11] | Potency [12] | outcome [13]

CO[C@H]1C=CO[C@@]2(C)Oc3c(C)c(O)c4c(O)c(c(/C=N/N5CCN(C)CC5)c(O)c4c3C2=O)NC(=O)/C(C)=C\C=C[C@H](C)[C@H](O)[C@@H](C)[C@@H](O)[C@@H](C)[C@H](OC(C)=O)[C@@H]1C
active: Potency [1] 27.4 µM and 31 µM and 23.7 µM | Potency [3] 27.4 µM | Potency [4] 30.8 µM | Potency [5] 27.4 µM | Potency [16] 48.8 µM and 23.7 µM | Potency [18] 48.8 µM and 23.7 µM | Potency [11] 19.6 µM and 9.88 µM
54.8 µM (active) and inactive: Potency [14]
inactive: Potency [15] | Potency [17] | Potency [6] | Potency [9] | activity change, positive = activation ([19]; at 42.5 µM (top of the series)) -25.2% and -32.7% | activity change, positive = activation ([19]; at 92.4 µM (top of the series)) -53.6% | outcome [10] | Potency [12] | outcome [13]

CCOC(=O)C(C)(C)Oc1ccc(Cl)cc1
inactive: Potency [1] | Potency [2] | Potency [3] | Potency [4] | Potency [5] | Potency [16] | Potency [17] | Potency [20] | Potency [6] | Potency [9] | Potency [18] | activity change, positive = activation ([19]; at 42.5 µM (top of the series)) 1.46% | activity change, positive = activation ([19]; at 92.4 µM (top of the series)) 1.63% and -0.349% | outcome [10] | Potency [11] | Potency [12] | outcome [13]

COC1=CC(=O)C[C@@H](C)[C@]12Oc1c(Cl)c(OC)cc(OC)c1C2=O
active: Potency [14] 9.6 µM and 13.7 µM | Potency [20] 9.6 µM and 17.2 µM | Potency [18] 4.81 µM and 7.7 µM and 5.96 µM
inactive: Potency [2] | Potency [3] | Potency [4] | Potency [15] | Potency [5] | Potency [16] | Potency [17] | Potency [6] | outcome [8] | Potency [9] | activity change, positive = activation ([19]; at 42.5 µM (top of the series)) -32% | activity change, positive = activation ([19]; at 92.4 µM (top of the series)) -36.3% and -39.4% | outcome [10] | Potency [11] | Potency [12] | outcome [13]

CC1=NN(c2ccccc2)C(=O)C1
inactive: Potency [1] | Potency [2] | Potency [3] | Potency [4] | Potency [5] | Potency [6] | Potency [7] | Potency [9] | outcome [10] | Potency [11] | Potency [12]

CC(=O)/C=C/C1=C(C)CCCC1(C)C
inactive: Potency [1] | Potency [2] | Potency [3] | Potency [4] | Potency [5] | Potency [6] | outcome [8] | Potency [9] | outcome [10] | Potency [11] | Potency [12]

COc1cc2c(c(OC)c1OC)-c1ccc(OC)c(=O)cc1[C@@H](NC(C)=O)CC2
inactive: Potency [1] | Potency [2] | Potency [3] | Potency [7] | outcome [8] | Potency [9] | outcome [10] | Potency [12]
active: Potency [11] 24.3 nM
48.4 µM (active) and inactive: Potency [6]
2.4 µM (active) and inactive: Potency [5]

CC(=O)Oc1ccccc1C(=O)O
inactive: Potency [1] | Potency [2] | Potency [3] | Potency [4] | Potency [5] | Potency [6] | Potency [9] | outcome [10] | Potency [11] | Potency [12] | outcome [13]
